Experimental findings from ChEMBL document CHEMBL1961873, “Compounds: GSK PKIS; Assays: Nanosyn kinase panel” (2012) are described below.

In assay [1] the target is Tyrosine-protein kinase CSK (Homo sapiens) (UniProt P41240). The following applies: at 1 µM.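 Further: each value is an averaged inhibition reading.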
Assay [2] concerns the target T1, Discoidin domain-containing receptor 2 (Homo sapiens) (UniProt Q16832).
T1 sequence (whole entry): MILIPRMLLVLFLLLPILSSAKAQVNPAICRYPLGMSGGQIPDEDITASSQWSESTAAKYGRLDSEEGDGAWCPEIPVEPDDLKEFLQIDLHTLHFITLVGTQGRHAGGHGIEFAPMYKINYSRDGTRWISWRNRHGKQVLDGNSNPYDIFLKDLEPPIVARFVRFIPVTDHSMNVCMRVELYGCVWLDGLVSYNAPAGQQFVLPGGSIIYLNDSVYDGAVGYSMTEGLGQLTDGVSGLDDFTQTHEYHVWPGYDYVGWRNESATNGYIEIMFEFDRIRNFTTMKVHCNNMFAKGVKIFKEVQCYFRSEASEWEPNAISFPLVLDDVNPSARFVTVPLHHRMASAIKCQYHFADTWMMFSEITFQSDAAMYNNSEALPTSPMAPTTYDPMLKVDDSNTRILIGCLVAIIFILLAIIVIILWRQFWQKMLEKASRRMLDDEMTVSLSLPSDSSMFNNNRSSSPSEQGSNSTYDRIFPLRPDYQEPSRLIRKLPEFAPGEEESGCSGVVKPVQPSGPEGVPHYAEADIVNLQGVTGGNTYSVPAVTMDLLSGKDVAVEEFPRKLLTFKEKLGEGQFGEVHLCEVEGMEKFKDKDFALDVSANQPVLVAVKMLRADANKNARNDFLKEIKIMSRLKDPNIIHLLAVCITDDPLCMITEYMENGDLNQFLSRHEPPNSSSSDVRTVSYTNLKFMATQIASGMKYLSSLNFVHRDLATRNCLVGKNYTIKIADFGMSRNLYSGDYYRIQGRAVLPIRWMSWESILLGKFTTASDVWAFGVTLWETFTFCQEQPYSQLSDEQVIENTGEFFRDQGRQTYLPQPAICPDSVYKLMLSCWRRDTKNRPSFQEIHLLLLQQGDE
The following applies: at 0.1 µM.

Assay [3] deals with T1, Discoidin domain-containing receptor 2 (Homo sapiens). As to conditions: at 1 µM.
For assay [4], the target named is Epidermal growth factor receptor (Homo sapiens) (UniProt P00533). The following applies: at 0.1 µM.
For assay [5] the target is unchanged. The following applies: at 1 µM.
The subject of assay [6] is Epidermal growth factor receptor (Homo sapiens), P00533 [L858R]. The following applies: at 0.1 µM.
Assay [7] shares this test system. The following applies: at 1 µM.
Assay [8] relates to Epidermal growth factor receptor (Homo sapiens), P00533 [L861Q]. As to conditions: at 0.1 µM.
Assay [9] shares this test system. The following applies: at 1 µM.
Assay [10] has as its system Epidermal growth factor receptor (Homo sapiens), P00533 [T790M]. As to conditions: at 0.1 µM.
Assay [11] shares this test system. As to conditions: at 1 µM.
Assay [12] relates to Epidermal growth factor receptor (Homo sapiens), P00533 [L858R,T790M]. As to conditions: at 0.1 µM.
For assay [13] the test system is unchanged. The following applies: at 1 µM.
For assay [14], the target named is Ephrin type-A receptor 2 (Homo sapiens) (UniProt P29317). As to conditions: at 0.1 µM.
For assay [15] the target is unchanged. The following applies: at 1 µM.
Assay [16] has as its target T2, Ephrin type-A receptor 3 (Homo sapiens) (UniProt P29320).
T2 sequence (whole entry): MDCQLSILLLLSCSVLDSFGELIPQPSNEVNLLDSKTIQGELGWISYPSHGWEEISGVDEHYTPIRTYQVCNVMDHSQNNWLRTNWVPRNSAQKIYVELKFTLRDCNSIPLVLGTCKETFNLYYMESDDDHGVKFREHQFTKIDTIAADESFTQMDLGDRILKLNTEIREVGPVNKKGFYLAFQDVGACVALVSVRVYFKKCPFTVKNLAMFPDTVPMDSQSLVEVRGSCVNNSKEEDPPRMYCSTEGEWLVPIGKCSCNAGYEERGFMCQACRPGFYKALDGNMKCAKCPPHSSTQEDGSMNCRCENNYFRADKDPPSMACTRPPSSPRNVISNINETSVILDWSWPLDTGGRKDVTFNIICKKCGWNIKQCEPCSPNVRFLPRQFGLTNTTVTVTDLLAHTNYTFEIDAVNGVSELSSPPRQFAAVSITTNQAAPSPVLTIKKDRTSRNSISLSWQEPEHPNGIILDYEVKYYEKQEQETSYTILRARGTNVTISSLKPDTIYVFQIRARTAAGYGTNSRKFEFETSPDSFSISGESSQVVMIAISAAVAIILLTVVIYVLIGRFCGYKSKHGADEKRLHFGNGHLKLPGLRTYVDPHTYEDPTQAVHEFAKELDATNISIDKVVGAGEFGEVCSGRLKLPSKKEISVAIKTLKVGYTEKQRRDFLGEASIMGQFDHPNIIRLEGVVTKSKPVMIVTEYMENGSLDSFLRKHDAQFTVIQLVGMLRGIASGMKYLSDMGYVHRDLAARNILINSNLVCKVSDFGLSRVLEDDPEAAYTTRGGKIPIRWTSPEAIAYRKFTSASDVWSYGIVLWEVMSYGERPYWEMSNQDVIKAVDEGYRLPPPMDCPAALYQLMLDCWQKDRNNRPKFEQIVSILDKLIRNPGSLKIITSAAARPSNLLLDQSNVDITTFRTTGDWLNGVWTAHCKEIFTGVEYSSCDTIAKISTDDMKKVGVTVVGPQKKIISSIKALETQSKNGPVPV
As to conditions: at 0.1 µM.

The target of assay [17] is T2, Ephrin type-A receptor 3 (Homo sapiens). The following applies: at 1 µM.
Assay [18] has as its target Ephrin type-A receptor 4 (Homo sapiens) (UniProt P54764). The following applies: at 0.1 µM.
The target is the same in assay [19]. The following applies: at 1 µM.
The target of assay [20] is T3, Ephrin type-B receptor 2 (Homo sapiens) (UniProt P29323).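 Further: reported as mean inhibition of EPHB2, from the GSK PKIS dataset.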
T3 sequence (whole entry): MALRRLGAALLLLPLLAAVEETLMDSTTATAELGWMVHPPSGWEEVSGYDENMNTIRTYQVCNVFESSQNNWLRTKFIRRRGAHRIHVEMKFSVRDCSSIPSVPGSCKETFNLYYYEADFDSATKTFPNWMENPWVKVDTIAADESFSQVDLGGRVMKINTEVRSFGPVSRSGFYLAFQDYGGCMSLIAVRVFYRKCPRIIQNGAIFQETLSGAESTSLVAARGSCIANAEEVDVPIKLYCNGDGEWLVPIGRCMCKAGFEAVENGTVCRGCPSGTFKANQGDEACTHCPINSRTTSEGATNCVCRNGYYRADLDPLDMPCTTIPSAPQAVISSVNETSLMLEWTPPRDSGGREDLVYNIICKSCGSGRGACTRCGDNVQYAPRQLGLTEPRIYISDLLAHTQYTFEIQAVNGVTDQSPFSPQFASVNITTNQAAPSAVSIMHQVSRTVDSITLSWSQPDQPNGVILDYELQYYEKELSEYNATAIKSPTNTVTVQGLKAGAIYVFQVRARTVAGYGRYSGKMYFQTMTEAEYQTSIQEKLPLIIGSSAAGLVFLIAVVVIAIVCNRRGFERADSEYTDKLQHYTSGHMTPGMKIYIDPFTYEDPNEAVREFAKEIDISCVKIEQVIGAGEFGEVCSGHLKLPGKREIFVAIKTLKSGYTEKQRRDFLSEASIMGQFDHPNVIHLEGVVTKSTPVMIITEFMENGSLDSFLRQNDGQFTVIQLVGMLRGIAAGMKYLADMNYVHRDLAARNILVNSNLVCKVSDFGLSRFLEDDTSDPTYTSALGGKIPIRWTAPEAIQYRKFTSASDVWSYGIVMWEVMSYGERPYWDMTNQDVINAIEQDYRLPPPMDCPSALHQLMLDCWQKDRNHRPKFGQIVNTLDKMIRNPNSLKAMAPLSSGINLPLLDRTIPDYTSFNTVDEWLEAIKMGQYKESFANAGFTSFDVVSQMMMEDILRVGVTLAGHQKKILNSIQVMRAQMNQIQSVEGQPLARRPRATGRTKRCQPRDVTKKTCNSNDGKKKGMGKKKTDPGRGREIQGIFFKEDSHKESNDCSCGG
The following applies: at 0.1 µM.

Epidermal growth factor receptor (Homo sapiens), P00533 [L858R], sequence (P00533 whole entry L858R): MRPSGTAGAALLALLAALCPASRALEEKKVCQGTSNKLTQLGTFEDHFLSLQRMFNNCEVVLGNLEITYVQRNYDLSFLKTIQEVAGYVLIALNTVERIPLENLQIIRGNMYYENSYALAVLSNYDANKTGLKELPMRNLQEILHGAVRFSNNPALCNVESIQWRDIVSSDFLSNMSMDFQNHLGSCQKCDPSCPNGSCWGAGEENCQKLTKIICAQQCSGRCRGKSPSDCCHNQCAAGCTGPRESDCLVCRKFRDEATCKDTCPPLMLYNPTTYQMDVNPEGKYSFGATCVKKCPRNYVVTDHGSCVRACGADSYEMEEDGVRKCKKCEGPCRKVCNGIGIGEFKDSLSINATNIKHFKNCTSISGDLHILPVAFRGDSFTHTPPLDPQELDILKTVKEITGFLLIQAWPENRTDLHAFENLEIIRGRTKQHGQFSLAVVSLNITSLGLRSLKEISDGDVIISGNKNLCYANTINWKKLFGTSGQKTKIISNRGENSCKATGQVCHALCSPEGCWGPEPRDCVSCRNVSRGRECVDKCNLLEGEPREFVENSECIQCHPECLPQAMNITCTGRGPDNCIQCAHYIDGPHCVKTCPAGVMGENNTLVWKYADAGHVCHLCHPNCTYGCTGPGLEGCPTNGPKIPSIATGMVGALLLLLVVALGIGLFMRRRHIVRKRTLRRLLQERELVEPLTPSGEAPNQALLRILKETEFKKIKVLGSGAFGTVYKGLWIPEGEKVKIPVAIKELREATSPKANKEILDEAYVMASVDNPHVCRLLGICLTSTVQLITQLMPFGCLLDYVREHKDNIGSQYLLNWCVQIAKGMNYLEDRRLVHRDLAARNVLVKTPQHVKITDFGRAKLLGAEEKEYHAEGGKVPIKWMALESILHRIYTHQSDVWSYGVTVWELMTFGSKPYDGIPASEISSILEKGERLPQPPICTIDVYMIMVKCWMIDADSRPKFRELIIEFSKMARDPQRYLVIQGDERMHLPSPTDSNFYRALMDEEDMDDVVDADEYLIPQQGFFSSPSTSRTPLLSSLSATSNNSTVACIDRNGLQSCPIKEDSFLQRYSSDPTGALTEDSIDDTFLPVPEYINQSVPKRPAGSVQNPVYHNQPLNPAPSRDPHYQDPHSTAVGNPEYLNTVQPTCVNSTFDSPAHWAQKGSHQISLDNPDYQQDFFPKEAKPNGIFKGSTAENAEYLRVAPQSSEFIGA
Epidermal growth factor receptor (Homo sapiens), sequence (P00533 whole entry): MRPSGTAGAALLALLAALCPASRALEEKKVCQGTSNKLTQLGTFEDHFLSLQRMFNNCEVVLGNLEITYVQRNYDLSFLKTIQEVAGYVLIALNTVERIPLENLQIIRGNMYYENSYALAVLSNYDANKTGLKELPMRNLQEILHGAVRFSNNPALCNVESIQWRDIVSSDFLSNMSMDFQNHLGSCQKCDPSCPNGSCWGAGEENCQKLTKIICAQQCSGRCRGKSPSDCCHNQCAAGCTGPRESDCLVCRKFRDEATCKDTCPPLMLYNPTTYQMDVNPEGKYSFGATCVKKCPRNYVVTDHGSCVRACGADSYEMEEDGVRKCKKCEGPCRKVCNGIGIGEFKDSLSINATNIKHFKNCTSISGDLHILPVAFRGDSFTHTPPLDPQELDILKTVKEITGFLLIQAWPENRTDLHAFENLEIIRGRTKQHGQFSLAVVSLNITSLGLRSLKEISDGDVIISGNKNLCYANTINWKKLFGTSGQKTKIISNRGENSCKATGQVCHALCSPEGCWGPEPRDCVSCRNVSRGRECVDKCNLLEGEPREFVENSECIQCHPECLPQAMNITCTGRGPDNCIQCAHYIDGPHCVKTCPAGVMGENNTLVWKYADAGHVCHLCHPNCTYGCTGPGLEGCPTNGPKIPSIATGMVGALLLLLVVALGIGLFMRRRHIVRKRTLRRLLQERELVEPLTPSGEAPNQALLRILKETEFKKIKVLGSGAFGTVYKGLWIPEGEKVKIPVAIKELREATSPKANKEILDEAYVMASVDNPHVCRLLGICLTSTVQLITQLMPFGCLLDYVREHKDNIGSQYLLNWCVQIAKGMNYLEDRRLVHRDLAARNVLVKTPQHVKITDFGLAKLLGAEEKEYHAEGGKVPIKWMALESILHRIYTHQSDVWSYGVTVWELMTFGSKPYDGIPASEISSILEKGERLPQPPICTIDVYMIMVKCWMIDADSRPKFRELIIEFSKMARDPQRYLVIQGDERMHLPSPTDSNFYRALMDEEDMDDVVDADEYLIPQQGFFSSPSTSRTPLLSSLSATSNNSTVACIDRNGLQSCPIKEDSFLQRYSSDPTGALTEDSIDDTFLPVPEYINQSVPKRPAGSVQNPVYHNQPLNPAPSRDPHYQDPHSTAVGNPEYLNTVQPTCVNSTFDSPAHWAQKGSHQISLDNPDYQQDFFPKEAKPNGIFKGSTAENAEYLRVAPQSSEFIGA
Ephrin type-A receptor 2 (Homo sapiens), sequence (P29317 whole entry): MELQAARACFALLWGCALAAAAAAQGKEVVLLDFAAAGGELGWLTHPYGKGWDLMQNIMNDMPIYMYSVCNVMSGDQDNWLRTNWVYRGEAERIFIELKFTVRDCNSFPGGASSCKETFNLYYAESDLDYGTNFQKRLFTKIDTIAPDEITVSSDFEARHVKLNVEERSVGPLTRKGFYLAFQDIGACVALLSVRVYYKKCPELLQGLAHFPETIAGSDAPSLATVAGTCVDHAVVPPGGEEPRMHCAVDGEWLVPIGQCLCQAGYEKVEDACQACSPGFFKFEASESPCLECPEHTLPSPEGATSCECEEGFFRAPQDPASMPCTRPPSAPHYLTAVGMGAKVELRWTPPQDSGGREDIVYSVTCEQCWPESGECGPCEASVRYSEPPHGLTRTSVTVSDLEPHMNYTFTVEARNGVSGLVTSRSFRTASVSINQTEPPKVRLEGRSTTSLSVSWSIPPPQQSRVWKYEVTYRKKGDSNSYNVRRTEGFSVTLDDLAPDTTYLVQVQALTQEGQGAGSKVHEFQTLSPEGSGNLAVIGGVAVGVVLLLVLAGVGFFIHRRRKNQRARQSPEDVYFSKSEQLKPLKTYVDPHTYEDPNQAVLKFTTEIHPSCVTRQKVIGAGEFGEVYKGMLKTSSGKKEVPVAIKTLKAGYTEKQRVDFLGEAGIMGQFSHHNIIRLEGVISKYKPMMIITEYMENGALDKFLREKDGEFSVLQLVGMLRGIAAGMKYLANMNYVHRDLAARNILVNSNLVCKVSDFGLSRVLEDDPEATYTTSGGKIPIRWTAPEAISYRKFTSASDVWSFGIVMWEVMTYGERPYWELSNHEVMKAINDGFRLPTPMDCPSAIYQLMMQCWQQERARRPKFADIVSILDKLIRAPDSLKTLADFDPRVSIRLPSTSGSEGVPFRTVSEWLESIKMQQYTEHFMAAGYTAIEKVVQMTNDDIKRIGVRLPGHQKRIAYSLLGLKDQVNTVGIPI
Tyrosine-protein kinase CSK (Homo sapiens), sequence (P41240 2-450 limits assumed): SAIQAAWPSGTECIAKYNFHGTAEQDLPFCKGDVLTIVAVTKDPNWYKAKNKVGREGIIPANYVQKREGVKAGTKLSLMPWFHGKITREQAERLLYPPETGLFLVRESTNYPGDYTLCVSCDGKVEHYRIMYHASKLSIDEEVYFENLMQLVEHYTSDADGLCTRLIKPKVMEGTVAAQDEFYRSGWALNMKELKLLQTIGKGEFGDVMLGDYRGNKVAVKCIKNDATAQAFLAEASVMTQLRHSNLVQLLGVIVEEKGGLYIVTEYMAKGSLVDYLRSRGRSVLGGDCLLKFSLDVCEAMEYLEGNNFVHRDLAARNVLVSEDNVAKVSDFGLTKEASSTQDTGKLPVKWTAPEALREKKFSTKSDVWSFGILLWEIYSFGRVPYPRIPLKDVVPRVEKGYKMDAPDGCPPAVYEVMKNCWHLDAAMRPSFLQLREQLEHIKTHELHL
Epidermal growth factor receptor (Homo sapiens), P00533 [L861Q], sequence (P00533 whole entry L861Q): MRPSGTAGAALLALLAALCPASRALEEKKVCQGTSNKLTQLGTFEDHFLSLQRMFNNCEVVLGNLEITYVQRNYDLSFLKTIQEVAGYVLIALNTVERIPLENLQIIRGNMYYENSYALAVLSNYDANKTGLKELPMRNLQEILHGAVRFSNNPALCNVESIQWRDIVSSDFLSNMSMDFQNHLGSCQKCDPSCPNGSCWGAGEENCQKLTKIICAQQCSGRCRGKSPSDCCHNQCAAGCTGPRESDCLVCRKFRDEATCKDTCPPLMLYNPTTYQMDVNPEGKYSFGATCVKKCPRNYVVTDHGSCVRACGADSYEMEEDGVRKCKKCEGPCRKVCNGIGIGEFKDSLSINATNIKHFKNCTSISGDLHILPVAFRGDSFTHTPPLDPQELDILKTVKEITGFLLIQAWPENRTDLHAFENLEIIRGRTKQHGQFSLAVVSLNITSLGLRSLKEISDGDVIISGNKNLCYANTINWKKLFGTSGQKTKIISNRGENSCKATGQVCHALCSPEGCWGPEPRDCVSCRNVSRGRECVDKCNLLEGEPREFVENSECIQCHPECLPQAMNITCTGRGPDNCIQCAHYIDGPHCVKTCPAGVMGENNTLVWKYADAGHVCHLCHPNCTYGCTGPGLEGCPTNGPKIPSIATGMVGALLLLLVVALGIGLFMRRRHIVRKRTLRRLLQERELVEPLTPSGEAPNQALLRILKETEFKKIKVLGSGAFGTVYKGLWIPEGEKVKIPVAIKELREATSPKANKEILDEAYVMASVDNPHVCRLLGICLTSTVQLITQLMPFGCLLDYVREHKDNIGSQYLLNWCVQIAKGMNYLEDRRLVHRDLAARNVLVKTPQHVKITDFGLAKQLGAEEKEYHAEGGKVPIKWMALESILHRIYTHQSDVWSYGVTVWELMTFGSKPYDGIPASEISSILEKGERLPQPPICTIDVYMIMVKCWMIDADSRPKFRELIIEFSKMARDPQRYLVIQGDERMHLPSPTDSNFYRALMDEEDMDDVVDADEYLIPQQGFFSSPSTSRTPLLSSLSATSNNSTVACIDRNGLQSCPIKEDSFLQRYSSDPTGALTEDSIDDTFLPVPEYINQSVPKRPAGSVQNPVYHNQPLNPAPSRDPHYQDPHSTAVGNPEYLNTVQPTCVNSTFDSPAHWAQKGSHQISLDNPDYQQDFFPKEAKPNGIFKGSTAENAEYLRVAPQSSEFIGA

Regarding `CN1CCN(CCCNc2nc3ccc(Oc4ccc(NC(=O)Nc5cc(C(F)(F)F)ccc5F)cc4)cc3[nH]2)CC1`, the inhibition in assay [1] was -3.31%; in assay [2] it was 73.9%; in assay [3], 83.6%; in assay [4], -3.44%; in assay [5], 0.24%; in assay [6] it was 1%. The inhibition is 0.13% in assay [7]; 0.67% in assay [8]; -4.02% in assay [9]; 0.51% in assay [10]; -2.83% in assay [11]; -0.44% in assay [12]. Further, the inhibition in assay [13] was -4.26%; in assay [14], -3.26%; in assay [15] it was 2.37%; in assay [16], -0.6%; in assay [17], -0.47%; in [18], 6.02%. The inhibition in assay [19] is 25.9%; in assay [20], 9.54%.
With `COc1cccc(/C=N/Nc2ncnc3c2cnn3-c2cccc(OC)c2)c1`, the inhibition in assay [1] amounted to 3.91%; in assay [2], 1.34%; in [3] it was 2.5%; in [4], 1.31%; in [5], 2.97%; in [6] it was 2.05%. The inhibition in assay [7] came to 8.79%; in assay [8] it was 1.95%; in assay [9], 4.05%; in assay [10], 0.54%; in assay [11] it was 2.12%; in assay [12], 2.14%. Moreover, the inhibition in [13] is 2.04%; in assay [14] it was -1.3%; in assay [15] it was -1.94%; in assay [16] it was 1.72%; in assay [17], 3.83%; in [18] it was 6.9%. Besides, the inhibition in assay [19] stood at 9.69%; in [20], 8.19%.
`C/C(Nc1ccc(S(N)(=O)=O)cc1)=C1/C(=O)Nc2ccccc21`: the inhibition in [1] is -4%; in assay [2] it was -0.09%; in assay [3], 0.07%; in assay [4], -1.34%; in assay [5] it was 2.48%; in [6] it was -0.73%. In addition, the inhibition is 0.1% in assay [7]; 0.08% in assay [8]; 0.01% in [9]; -0.56% in [10]; 0.03% in assay [11]; -0.46% in [12]. Further, the inhibition is -1.66% in [13]; -4.14% in assay [14]; -3.36% in assay [15]; -8.6% in [16]; -1.74% in assay [17]; -4.44% in [18]. The inhibition in assay [19] was -2.02%; in assay [20], -3.98%.
As for `NC(=O)c1cc(-c2ccc(F)cc2)cc(-c2ccncc2)c1N`, the inhibition in [1] was 5.4%; in [2], 1.42%; in assay [3] it was 2.13%; in [4], -0.24%; in assay [5], 5.03%; in assay [6], 5.96%. In addition, the inhibition in assay [7] stood at 7.27%; in [8], 4.19%; in assay [9] it was 7.37%; in assay [10], 1.23%; in assay [11] it was 3.83%; in assay [12], 0.39%. Besides, the inhibition in assay [13] was -0.62%; in [14], 0.4%; in assay [15], 3.67%; in [16], 4.53%; in assay [17] it was 2.83%; in assay [18], 10.1%. In addition, the inhibition in assay [19] was 12.7%; in [20], 5.78%.
As for `Cc1ccc(NC(=O)c2ccoc2)cc1-c1ccc(C(=O)NCC2CC2)cc1`, the inhibition in assay [1] worked out at 0.18%; in [2], 1.48%; in assay [3], 2.43%; in [4], 3.14%; in assay [5], 6.36%; in assay [6], 3.23%. Further, the inhibition in assay [7] is 1%; in assay [8], 0.74%; in assay [9], 0.37%; in assay [10], 1.63%; in assay [11] it was 0.9%; in assay [12] it was 2.36%. Moreover, the inhibition was 1.46% in assay [13]; 0.92% in assay [14]; -0.44% in assay [15]; 1.99% in assay [16]; 2.02% in [17]; 5.05% in assay [18]. Besides, the values for the inhibition in assay [19] and in assay [20] were 6.13% and 2.46%, respectively.

By inhibition is commonly meant the relative decrease from the control value, in per cent.
